Measured values: PubChem BioAssay AID493094 (Broad Institute, 2011)
A number with no mark means an inactive call. The source made the active and inactive calls.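 Rule for the calls: active = falling FRET signal with an AC50 fitted within ten times the highest valid concentration tested for that sample (actives reach about 61 µM in these data); inactive = the rest, including compounds that raise the signal.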

Experiment: YIC FRET probe signal interference, dose response, counter-screen for RanGTP-importin-beta inhibitor project, biochemical, dry powder samples (AID 493094)
Conditions: cell-free YIC FRET probe, YFP/CFP ratio; series mostly up to 100 µM; activity change, negative = inhibition: at the top concentration

SMILES	activity change, negative = inhibition	AC50
Clc1nc(NCc2ccccc2)c2ccccc2n1	-8.16%	
COc1cc(OC)cc(C(=O)NCCNc2nc3cc(C)cc(C)c3cc2C#N)c1		27 µM (active)
COc1cc2nc(N3CCCC3)nc(N3CCCC3)c2cc1OC	-4.26%	
COCCNC(=O)/C(C#N)=C/c1cn(CC(=O)NCc2ccco2)c2ccccc12		61.3 µM (active)
CCCN(CCC)c1nc(N2CCCC2)nc2cc(OC)c(OC)cc12	0.149% [at 50 µM]	
CC1=C(C(=O)OCC2CCCO2)C(c2ccccc2OC(C)C)C2C(=O)CC(c3ccco3)CC2=N1 (stereo unspecified)		13.2 µM (active)
CCCN(CCC)c1nc(N2CCNCC2)c2ccccc2n1	-12.9%	
CCCN(CCC)c1nc(N2CCCC2)nc2ccccc12		inactive
CC(Nc1nc(N2CCCC2)nc2ccccc12)c1ccccc1 (stereo unspecified)	-5.12%	
Cc1cc(Nc2ccc(C(F)(F)F)cc2)n2ncnc2n1	-7.53%	
COc1ccc(CCNC(=O)c2cc3c(=O)n4cccc(C)c4nc3n(CCCN3CCOCC3)c2=N)cc1		4.28 µM (active)
CC1(C)CCC(c2ccc(Cl)cc2)=C(CN2CCN(c3ccc(C(=O)NS(=O)(=O)c4ccc(N[C@H](CCN5CCOCC5)CSc5ccccc5)c(S(=O)(=O)C(F)(F)F)c4)cc3)CC2)C1	-3.98%	
c1ccc(CNc2nc(N3CCCC3)nc3ccccc23)cc1	6.88%	
c1ccc2c(N3CCCC3)nc(N3CCCC3)nc2c1	-8.4%	
CCNc1nc(N2CCCC2)nc2ccccc12	-7.07%	
CCCN(CCC)c1nc(N2CCCC2)c2cc(OC)c(OC)cc2n1	-7.73% [at 26 µM]	
C[C@@H](Nc1nc(Cl)nc2ccccc12)c1ccccc1	-3.98%	
CCCN(CCC)c1nc(N2CCOCC2)nc2ccccc12	-4.59%	

SMILES	activity change, negative = inhibition	AC50
Cc1ccc(S(=O)(=O)c2cc3c(=O)n4cccc(C)c4nc3n(C3CCCCC3)c2=N)cc1		26 µM (active)
C[C@H](Nc1nc(Cl)nc2ccccc12)c1ccccc1	-1.62%	
C[C@@H](Nc1nc(N2CCCC2)nc2ccccc12)c1ccccc1	2.73%	
CC(C)SCC(=O)Nc1ncc2c(n1)-c1ccccc1CC2		6.37 µM (active)
O=C(O)Cn1cc(/C=C2\SC(=O)N(CC(=O)N3CCCCCC3)C2=O)c2ccccc21		55.3 µM (active)
CC1(C)CC(=O)c2c(C(F)(F)F)nn(-c3ccc(C(N)=O)c(NC4CCC(O)CC4)c3)c2C1 (stereo unspecified)	-5.26%	
CCCN(CCC)c1nc(Cl)nc2ccccc12	-9.7%	
c1ccc2c(N3CCOCC3)nc(N3CCOCC3)nc2c1	-0.521%	
C=CCn1c(N)c(C(=O)OCCC)c2nc3ccccc3nc21		36.9 µM (active)
CCN(CC)c1nc(N2CCCC2)nc2ccccc12	-6.96%	
Cc1cccc(-n2c(C)cc(/C=C3/C(=N)N4N=C(CC(C)C)SC4=NC3=O)c2C)c1		25.4 µM (active)
CC1(C)CC(=O)c2c(C(F)(F)F)nn(-c3ccc(C(N)=O)c(NC4CCC(OC(=O)CN)CC4)c3)c2C1 (stereo unspecified)	-7.87%	
C[C@H](Nc1nc(N2CCCC2)nc2ccccc12)c1ccccc1	-2.49%	
CCCN(CCC)c1nc(NCc2ccccc2)nc2ccccc12	-6.33%	
CCCN(CCC)c1nc(N)c2ccccc2n1	-8.69%	
CC1(C)CC(=O)c2c(C(F)(F)F)nn(-c3ccc(C(N)=O)c(OC4CCC(N)CC4)c3)c2C1 (stereo unspecified)	-11.5%	
O=c1[nH]c(N2CCCC2)nc2ccccc12	-5.45%	
COc1ccc(-c2cc(C(F)(F)F)n3nc(N)nc3n2)cc1		54.5 µM (active)
